Screening results: PubChem BioAssay, The Scripps Research Institute Molecular Screening Center
Many of the other results were omitted from the sample, so hits are more common in it than they were.
TTR transcr act: TTR transcription activators in neuroblastoma reporter cells, primary screen, cell-based, luminescence, SH-SY5Y, TTR promoter Gaussia luciferase | 100% = recombinant luciferase protein wells | activation, % at 16.7 µM | hit rate 1.3% among 92,000 | AID 1117267, 2014;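 active = activation above the mean of all tested compounds plus 3 SD, cut at about 9.5% in these data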;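 note: cells exposed to compounds for one day before reading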
HuH7 TTR inh: TTR promoter reporter inhibitors in hepatoma cells, counter-screen for TTR transcription activator project, cell-based, luminescence, HuH7 hepatoma | shares compounds with TTR transcr act | HuH7 TTR promoter-Gaussia luciferase reporter | inhibition, % at 16.7 µM | hit rate 4% among 1,100 | AID 1117279, 2014;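 active = average inhibition above the solvent-only control wells' mean plus 3 SD, cut at about 15% in these data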;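 note: inhibitors lower well luminescence so higher value means more inhibition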
TTR act confirm: TTR transcription activators, retest, confirmation, cell-based, luminescence, SH-SY5Y, triplicate; shares compounds with TTR transcr act; SHSY5Y TTR promoter Gaussia luciferase; 100% = purified Lucia enzyme wells, no cells; activation, % at 16.7 µM; 1,100 tested, under 10 active; AID 1117280, 2014;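 active = mean activation above a set limit taken from the earlier primary screen, cut at about 11% in these data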
A number is an active result; – = inactive.

SMILES	TTR transcr act	others
O=C(COC(=O)c1cccc(F)c1)Nc1cccnc1Cl	–
Cc1ccc(S(=O)(=O)/N=C(\N)c2ccc(Cl)cc2)cc1	–
Nc1c(C(=O)Nc2ccccc2F)sc2nc(-c3ccco3)ccc12	–
CC1C(=O)N(Cc2cn(CCC3OCCO3)nn2)CCS(=O)(=O)N1Cc1ccc(-c2ccc(F)cc2)cc1 (configuration not stated)	–
O=C(CCN1C(=O)/C(=C\c2ccccc2F)SC1=S)N1CCCCC1	–
O=C(COC(=O)/C=C/c1ccc(F)cc1)NC1CCCC1	–
COc1ccc(CC(=O)N2CCc3ccccc32)cc1	21	HuH7 TTR inh=–;TTR act confirm=–
O=C(NC1CCN(Cc2ccccc2)CC1)c1ccccc1Cl	–
NC(=O)c1ccc(NC(=O)c2ccc3c(c2)OCO3)cc1	–
Cn1c(CSc2nc3ccccc3s2)n[nH]c1=S	–
CC(C)(C)NC(=O)CSc1nnc(-c2ccncc2)n1Cc1ccccc1	–
COc1cc(SC)ccc1C(=O)NCCNC(=O)c1nonc1N	14	HuH7 TTR inh=–;TTR act confirm=–
Fc1ccc(CSc2nnc(-c3cccs3)o2)cc1	10	HuH7 TTR inh=–;TTR act confirm=–
COc1ccccc1NC(=O)Cc1noc(CSc2nnc(N)s2)n1	11	HuH7 TTR inh=–;TTR act confirm=–
O=C(COC(=O)/C=C/c1ccc(Cl)cc1)NC1CCCC1	–
COC(=O)[C@]12C[C@H](CC(=O)NCCCCc3ccccc3)C(=O)N(Cc3cccc4ccccc34)C1=C[C@H](C(C)C)O[C@@H]2C1CC1	–
Cc1cc(NC(=O)c2cccc(F)c2)no1	–
CC(=O)Nc1ccc2nc(CN3CCN(CC=C(C)C)C(CCO)C3)ccc2c1 (configuration not stated)	67.1	HuH7 TTR inh=–;TTR act confirm=–
c1ccc(-c2nnc(CSc3nnc(-c4cccs4)o3)o2)cc1	–
C[C@H]1[C@@H](OC(=O)N2CCCC2)CC[C@@]23CCCN2C(=O)CCC[C@@H]13	–
CC1(C)O[C@H]2CC(=O)OC[C@]23[C@H]2CC[C@@]4(C)[C@H](c5ccoc5)OC(=O)[C@H]5O[C@]54[C@]2(C)[C@@H](O)C[C@@H]13	–
Nc1nc(NCc2ccco2)nc(Nc2cccc(F)c2)c1[N+](=O)[O-]	–
CCOc1ccc(OCC)c(NC(=O)C2CCCN(c3ncccn3)C2)c1 (configuration not stated)	–
CCc1ccc(Nc2nc(N3CCOCC3)nc(N3CCOCC3)n2)cc1	–
O=C1CCCC[C@@H](CO)[C@H](O)C[C@H](c2ccccc2)O1	–
SMILES	TTR transcr act	others
COc1cccc(CSc2nc3cc4c(cc3cc2C)OCCO4)c1	18.4	HuH7 TTR inh=–;TTR act confirm=–
CC1O[C@@H](O[C@H](C)CC[C@@H](C)O[C@H]2OC(C)[C@@H](O)C[C@H]2O)C(O)C[C@H]1O (some centres not stated)	14	HuH7 TTR inh=–;TTR act confirm=–
O=C(O[C@H]1CC[C@@]23CCCN2C(=O)CCC[C@H]3C1)N1CCCC1	–
CC(C)c1ccc(OCC(=O)Nc2ccncc2)cc1	–
CC(=O)Nc1ccc(NC(=O)C(C)OC(=O)CCCOc2ccc(Cl)c(C)c2)cc1 (configuration not stated)	–
Cc1cc(=O)[nH]c(N/N=C/c2ccc(Br)s2)n1	–
COC(=O)c1ccc(Cn2nc(C)cc2C)cc1	–
CN1CCN(S(=O)(=O)c2ccc(C#N)cc2)C(c2ccccc2)C1 (configuration not stated)	–
Cc1csc(NC(=O)CSc2nnc(-c3ccc(Cl)cc3)n2N)n1	44	HuH7 TTR inh=–;TTR act confirm=–
CC(C)C[C@H]1CNC(=S)N1C[C@H]1CCCN1C[C@H](CC(C)C)N1C[C@H](Cc2ccc(O)cc2)N(CCc2ccccc2)C1=S	–
O=C(C1CC(=O)N(c2ccccc2)C1)N1CCN(c2ccc(F)cc2)CC1 (configuration not stated)	–
O=C(Nc1ccc2c(c1)OCO2)c1cccc(F)c1	–
C[C@H](CO)N1C[C@H](C)[C@H](CN(C)Cc2ccc(Oc3ccccc3)cc2)Oc2ccc(NC(=O)Nc3cccc4ccccc34)cc2CC1=O	–
CCOc1ccc(CCNC(=O)c2cc3sccc3n2Cc2ccccc2)cc1OCC	–
CCn1nnc(C(=O)O)c1C(=O)O	9.9	HuH7 TTR inh=–;TTR act confirm=–
CCC(=O)Nc1cc(C)c(NC(=O)C23CC4CC(CC(C4)C2)C3)cn1	9.9	HuH7 TTR inh=–;TTR act confirm=–
Cc1c(Cl)cccc1NC(=S)N1CCCN(Cc2ccc(F)cc2)C1	–
C/C(=N\Nc1cc(C)nc(-c2ccccc2)n1)c1cccc([N+](=O)[O-])c1	–
C[C@H]1CN([C@@H](C)CO)C(=O)c2cc(Br)cnc2O[C@@H]1CN(C)S(=O)(=O)c1ccccc1	–
CN1C(=O)C(C)(C)c2cc(S(=O)(=O)N3CCC(C(=O)Nc4ccc(Cl)cc4)CC3)ccc21	–
COc1ccc(C(C)n2c(C)c3c(C)nnc(C)c3c2C)cc1 (configuration not stated)	9.8	HuH7 TTR inh=–;TTR act confirm=–
CC(=O)Nc1sc2c(c1-c1nc3ccccc3s1)CCN(C(C)C)CC2	–
O=[N+]([O-])c1cnc2ccccc2c1Sc1ccccc1	–
COc1ccc(Cc2noc(CN(C)CC(O)c3ccccc3)n2)cc1OC (configuration not stated)	–
CCCCC(=O)Nc1ccnc(-c2cccnc2)n1	–
SMILES	TTR transcr act	others
Cc1nnc(SCC(=O)NC2CCCCCC2)n1N	–
COC(=O)C1CN(Cc2ccccc2)CCS(=O)(=O)N1Cc1cccc(Cl)c1 (configuration not stated)	–
C#CCNC(=O)C[C@H]1C[C@@]2(C(=O)OCC)CCCC3=C2N(CCC3)C1=O	–
CCCCn1c(N)c(N(CCC(C)C)C(=O)c2[nH]c(C)c(C(=O)OCC)c2C)c(=O)[nH]c1=O	–
CC(C)(C)OC(=O)NCC(=O)NNC(=O)C(C(=O)OCc1ccccc1)c1ccccc1 (configuration not stated)	–
O=C(CCN1CCOCC1)c1ccccc1	–
Cc1cccc(NC(=S)N2CCN(c3ccc(F)cc3)CC2)c1	11	HuH7 TTR inh=–;TTR act confirm=–
C[C@@H]1CN([C@H](C)CO)C(=O)CCCn2nncc2CO[C@H]1CN(C)C(=O)c1ccccc1	–
Cc1ccc(C(=O)NC2CCCCN(Cc3ccc(Cl)cc3)C2=O)c(C)c1 (configuration not stated)	–
Cc1cc(C)n(C(=O)CNC(=O)C(c2ccccc2)c2ccccc2)n1	–
Cc1cc(C)c(/C([O-])=C(/C(=S)Nc2ccc(SC(F)F)cc2)[n+]2ccccc2)cc1C	–
O=C(CCC1=NS(=O)(=O)c2ccccc2N1)NC1CCCCCCC1	–
